The record followed here is PubChem BioAssay (NCATS).

One experiment deals with MCC-26. Kind of experiment: qHTS assay to identify novel small-molecules to repurpose for Merkel cell carcinoma treatment (AID 1296009). Also: nearly all actives have a fitted effect of over 60% in size. Also: potency is read from the fitted curve at half-maximal effect. The following applies: MCC and control cell lines, CellTiter-Glo viability, 72 h; series mostly up to 46 µM. Put shortly:
(§1)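 qHTS format: cells treated with library compounds in DMSO across 8 (NPC) or 11 (MIPE) concentrations. Readout after 72 hr at 37 degree celsius was CellTiter-Glo luminescence.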

A further experiment deals with MKL-1. Described as above. The following applies: MCC and control cell lines, CellTiter-Glo viability, 72 h; series mostly up to 46 µM. The essentials: as §1
(In general: In ATP-based viability assays light output follows the ATP content of the culture.)

Another experiment relates to MKL-2. Described as above. To be noted: MCC and control cell lines, CellTiter-Glo viability, 72 h; series mostly up to 46 µM. Put shortly:
as §1

The test system of the next experiment is UISO. Described as above. The following applies: MCC and control cell lines, CellTiter-Glo viability, 72 h; series mostly up to 46 µM. Put shortly: as §1
The test system of another experiment is WaGa. The description is as above. The following applies: MCC and control cell lines, CellTiter-Glo viability, 72 h; series mostly up to 46 µM. Put shortly:
as §1

Another experiment concerns C33A. The experiment in a line: Primary qHTS to identify gynecologic anti-cancer compounds using libraries of approved drugs and bioactive compounds (AID 1345084). Also: nearly all actives have a fitted effect of over 55% in size. To be noted: Gynecologic cancer cell panel viability, ATPlite luminescence, 48 h; series mostly up to 57.5 µM. Put shortly:
(§2)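 Five-point cytotoxicity, 48 h drug exposure at 37 C, 5% CO2, on cells seeded 16 h beforehand. ATP content read by ATPlite luminescence.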

The next experiment has as its system CAOV3. Described as above. To be noted: Gynecologic cancer cell panel viability, ATPlite luminescence, 48 h; series mostly up to 57.5 µM. The essentials: as §2
In another experiment the test system is CASKI. The description is as above. To be noted: Gynecologic cancer cell panel viability, ATPlite luminescence, 48 h; series mostly up to 57.5 µM. Put shortly: as §2
The subject of another experiment is Es-2. The description is as above. The following applies: Gynecologic cancer cell panel viability, ATPlite luminescence, 48 h; series mostly up to 57.5 µM. Put shortly: as §2
The test system of the next experiment is HeLa. The experiment is described as above. To be noted: Gynecologic cancer cell panel viability, ATPlite luminescence, 48 h; series mostly up to 57.5 µM. Put shortly: as §2
The subject of another experiment is Hek293T. The description is as above. The following applies: Gynecologic cancer cell panel viability, ATPlite luminescence, 48 h, control line for the selectivity index; series mostly up to 57.5 µM. The essentials: as §2
In the next experiment the test system is JEG-3. The experiment is described as above. The following applies: Gynecologic cancer cell panel viability, ATPlite luminescence, 48 h; series mostly up to 57.5 µM. Put shortly: as §2
The test system of the next experiment is OV90. Described as above. To be noted: Gynecologic cancer cell panel viability, ATPlite luminescence, 48 h; series mostly up to 57.5 µM. Put shortly:
as §2

Another experiment concerns PA-1. Described as above. The following applies: Gynecologic cancer cell panel viability, ATPlite luminescence, 48 h; series mostly up to 57.5 µM. Put shortly:
as §2

Another experiment concerns SKOV3. The experiment is described as above. The following applies: Gynecologic cancer cell panel viability, ATPlite luminescence, 48 h; series mostly up to 57.5 µM. Put shortly:
as §2

The subject of another experiment is Tov-21-G. The experiment is described as above. To be noted: Gynecologic cancer cell panel viability, ATPlite luminescence, 48 h; series mostly up to 57.5 µM. The essentials: as §2
A further experiment relates to Tov112D. The experiment is described as above. To be noted: Gynecologic cancer cell panel viability, ATPlite luminescence, 48 h; series mostly up to 57.5 µM. The essentials: as §2
Experiment [1] in a line: Drug repurposing screens with cells derived from glioblastoma tumor samples (AID 1345199). Also: nearly all actives have a fitted effect of over 40% in size. To be noted: GBM patient neurospheres viability, ATP luminescence, 48 h. The essentials: (§3)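 Four patient lines of CD133+ GBM neurospheres were screened at several concentrations; hits were retested in those lines plus three slower-growing GBM lines, using 48-hour treatment and ATP-based viability.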

The test system of the next experiment is astro. The description is as above. The following applies: viability, ATP luminescence, 48 h; series mostly up to 45.9 µM. The essentials: as §3
The mark [2] stands for this setting: at 45.9 µM (top of the series), tumour line B.
[3] abbreviates: at 45.9 µM (top of the series), tumour line D.
[4] abbreviates: at 46.1 µM (top of the series), tumour line C.
[5] abbreviates: at 46 µM (top of the series), tumour line A.

Several values for one entry are separate records, joined by “and”; a condition that tells them apart may be missing. Identical values can stand only once. Inconclusive results are not listed. A structure can be active in one record and inactive in another. Activity calls are given as the source filed them. Calls follow the shape of the dose curve; as a rule, active = well fitted curve in the direction sought with a large enough effect; inconclusive = small, poorly fitted or top-dose-only effect, or another doubt; inactive = no such curve, though single readings can be large; an effect the other way counts as inactive or inconclusive.
% is scaled to controls: 0 for no effect and ±100 for the full control effect.

`COc1ccc2c(c1)c(CC(=O)OCC(=O)O)c(C)n2C(=O)c1ccc(Cl)cc1`: the Potency entry with MCC-26, with MKL-1, in the experiment with MKL-2, with UISO, in the experiment on WaGa and in the experiment with C33A was “inactive” in each case. Further, the Potency result in the experiment with CAOV3, in the experiment on CASKI, in the experiment on Es-2, in the experiment on HeLa, in the experiment on Hek293T and with JEG-3 was “inactive” in each case. The Potency entry in the experiment with OV90, in the experiment with PA-1, in the experiment with SKOV3, in the experiment with Tov-21-G, with Tov112D and in the experiment with astro was “inactive” each time. The values for the activity, negative = cell killing in experiment [1] (setting [2]), in experiment [1] (setting [3]) and in experiment [1] (setting [4]) were -1.02% (inactive), -7.57% (inactive) and 8.41% (inactive), respectively.
As to `O=C(O)C1CCCN(CCC=C(c2ccccc2)c2ccccc2)C1` (stereo not drawn), the Potency entry in the experiment with MCC-26, with MKL-1, in the experiment on MKL-2, with UISO and in the experiment on WaGa was “inactive” each time.
On to `Cc1ccnc2c1NC(=O)c1cccnc1N2C1CC1`, for which the Potency entry in the experiment with MCC-26, in the experiment on MKL-1, in the experiment on MKL-2, in the experiment with UISO, in the experiment with WaGa and in the experiment on C33A was “inactive” throughout. The Potency result in the experiment with CAOV3, in the experiment on CASKI, in the experiment with Es-2, in the experiment with HeLa, in the experiment on Hek293T and with JEG-3 was “inactive” throughout. For the same molecule, the Potency entry with OV90, in the experiment on PA-1, with Tov-21-G, in the experiment with Tov112D and with astro was “inactive” throughout. For the same molecule, the activity, negative = cell killing in experiment [1] (setting [2]) is -8.19% (inactive); in experiment [1] (setting [3]) it was 4.3% (inactive); in experiment [1] (setting [5]), -21.5% (inactive); in experiment [1] (setting [4]) it was -3.33% (inactive).
Turning to `CC(=O)CC(c1ccccc1)c1c(O)c2ccccc2oc1=O` (stereo not drawn), the Potency entry with MCC-26, in the experiment on MKL-1, in the experiment with MKL-2, in the experiment on UISO, with WaGa and with C33A was “inactive” in each case. For the same molecule, the Potency entry in the experiment on CAOV3, with CASKI, in the experiment with Es-2, with HeLa, with Hek293T and in the experiment on JEG-3 was “inactive” each time. Moreover, the Potency entry in the experiment with OV90, in the experiment with Tov-21-G, in the experiment on Tov112D and with astro was “inactive” each time. Moreover, the activity, negative = cell killing was -11.1% (inactive) and -14.3% (inactive) in experiment [1] (setting [2]); 1.21% (inactive) and -22.4% (inactive) in experiment [1] (setting [3]); -22% (inactive) in experiment [1] (setting [5]); -1.82% (inactive) and -1.98% (inactive) in [1] (setting [4]).
Regarding `O=C(N[C@H](CO)[C@H](O)c1ccc([N+](=O)[O-])cc1)C(Cl)Cl`, the Potency entry in the experiment with MCC-26, with MKL-1, in the experiment with MKL-2, with UISO, with WaGa and in the experiment on C33A was “inactive” throughout. Moreover, the Potency entry in the experiment on CASKI, with Es-2, with HeLa, in the experiment with Hek293T, in the experiment with JEG-3 and with PA-1 was “inactive” each time. Moreover, the Potency entry with SKOV3, in the experiment on Tov112D and in the experiment with astro was “inactive” in each case. The activity, negative = cell killing was -13.1% (inactive) in [1] (setting [2]); -46.2% (inactive) in [1] (setting [5]); -18.2% (inactive) in experiment [1] (setting [4]); -17.6% (inactive) in experiment [1] (at 91.6 µM (top of the series), tumour line B).
Regarding `CN(CCOc1ccc(CC2SC(=O)NC2=O)cc1)c1ccccn1` (stereo not drawn), the Potency entry with MCC-26, in the experiment with MKL-1, with MKL-2, in the experiment with UISO, in the experiment with WaGa and in the experiment on C33A was “inactive” throughout. The Potency result with CAOV3, with CASKI, in the experiment with Es-2, in the experiment on Hek293T, in the experiment with JEG-3 and with PA-1 was “inactive” in each case. In addition, the Potency entry in the experiment on SKOV3, in the experiment on Tov-21-G, in the experiment with Tov112D and with astro was “inactive” each time. Also, the activity, negative = cell killing was -18.3% (inactive) in experiment [1] (setting [2]), -26.6% (inactive) in experiment [1] (setting [3]), -36.2% (inactive) in [1] (setting [5]) and 15.3% (inactive) in [1] (setting [4]).
`COc1nc(N)nc2c1ncn2[C@@H]1O[C@H](CO)[C@@H](O)[C@@H]1O`: the Potency entry in the experiment on MCC-26, in the experiment with MKL-1, with MKL-2, in the experiment on UISO, in the experiment with C33A and with CAOV3 was “inactive” throughout. In addition, the Potency result in the experiment on CASKI, in the experiment on Es-2, in the experiment with HeLa, in the experiment on Hek293T, in the experiment with JEG-3 and with OV90 was “inactive” throughout. Moreover, the Potency result with PA-1, in the experiment on SKOV3, in the experiment on Tov-21-G, in the experiment with Tov112D and in the experiment on astro was “inactive” each time. Further, the Potency result in the experiment with WaGa was “inactive and 18.7 µM (active)”. Moreover, the activity, negative = cell killing in experiment [1] (setting [2]) was -17.9% (inactive); in [1] (setting [3]), 6.59% (inactive); in [1] (setting [5]), -10% (inactive); in experiment [1] (setting [4]), -10.9% (inactive).
